Test results taken from PubChem BioAssay (NCATS).
Where “and” joins values, the source holds several entries; their conditions need not be identical. Equal values may be shown once. Records with an inconclusive call do not appear. Calls of active or inactive are those of the source. Unless noted, calls come from the whole dose curve.

Experiments:
[1] = qHTS assay for small molecule antagonists of peroxisome proliferator-activated receptor delta signaling (AID 588535); settings: HEK293T PPARd-UAS-bla, beta-lactamase FRET ratio, 18 h; 460 nm channel;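 note: cells co-treated with a PPAR-delta agonist as stimulator during compound exposure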
Summary of the method: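 Fluorescence from CCF4-loaded GeneBLAzer PPAR-delta-UAS-bla HEK293T cells (2 hrs RT loading) quantified reporter inhibition after an 18 hr, 37 C compound exposure across a titration.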

[2] = biological target: Peroxisome proliferator-activated receptor gamma (Homo sapiens) (UniProt P37231); assay: qHTS assay for small molecule agonists of peroxisome proliferator-activated receptor gamma signaling (AID 588536; active = well fitted curve in the direction sought with a large enough effect in the signal ratio, with a control signal flat, not every such curve was filed as active; the % refers to the signal ratio;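 note: 0% = DMSO basal wells and 100% = rosiglitazone at 2 µM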); settings: HEK293 PPARg-UAS-bla, beta-lactamase ratio, 16 h, percent of rosiglitazone response, DMSO as zero; series mostly up to 76.7 µM
Summary of the method: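 Compound treatment: 16 h, 37 C, HEK293 GeneBLAzer cells. Detection: CCF4, 2 h RT. Values: Hill-fit EC50, efficacy as % of 2 uM rosiglitazone.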

[3] = biological target: Glucocorticoid receptor (Homo sapiens) (UniProt P04150); assay: qHTS assay for small molecule agonists of glucocorticoid receptor signaling (AID 588532; active = well fitted curve in the direction sought with a large enough effect in the signal ratio, with a control signal flat; the % refers to the signal ratio;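 note: 100% = dexamethasone at 0.1 µM and 0% = DMSO only wells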); settings: HeLa MMTV-bla, beta-lactamase ratio, agonist, 18 h; stronger effect = higher value; percent of dexamethasone control, DMSO zero
Summary of the method: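 MMTV-bla HeLa beta-lactamase reporter cells in 1% charcoal/dextran FBS medium, compounds up to 92 uM for 18 h at 37 C, CCF4 readout; normalized to 0.1 uM dexamethasone (100%), EC50 and efficacy from Hill fits.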

[4] = biological target: Peroxisome proliferator-activated receptor gamma (Homo sapiens) (UniProt P37231); assay: qHTS assay for small molecule antagonists of peroxisome proliferator-activated receptor gamma signaling (AID 588537; active = well fitted inhibition curve with a large enough effect in the signal ratio, with a control signal flat, not every such curve was filed as active; the % refers to the signal ratio;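 note: reporter cells co-stimulated with 50 nM rosiglitazone agonist during compound treatment; % of control where 0% means no effect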); settings: HEK293 PPARg-UAS-bla, beta-lactamase ratio, antagonist mode; series mostly up to 76.8 µM
Summary of the method: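 Fluorescence at 460 and 530 nm (405 nm excitation) reported beta-lactamase cleavage of CCF4 after 2 h room-temperature loading. HEK293 reporter cells in 1% charcoal/dextran-treated FBS had received compound and rosiglitazone for 16 h.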

[5] = biological target: Vitamin D3 receptor (Homo sapiens) (UniProt P11473); assay: qHTS assay for small molecule antagonists of vitamin D receptor signaling (AID 588541); settings: HEK293T VDR-UAS-bla, beta-lactamase ratio, antagonist mode; series mostly up to 76.7 µM;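 note: receptor activated by calcitriol during compound treatment; % is set by controls: 0 for no effect and ±100 for the full control effect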
Summary of the method: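 VDR-UAS-bla HEK293T cells in 2% charcoal-stripped FBS were stimulated with 1-alpha,25-dihydroxyvitamin D3 (3 nM final) plus compound for 16 h at 37 C. The beta-lactamase CCF4 readout was normalized to 50 nM agonist and DMSO, and Hill fits gave IC50.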

[6] = qHTS assay for small molecule agonists of retinoid X receptor alpha signaling (AID 588544); settings: HEK293T RXRa-UAS-bla, beta-lactamase reporter, 18 h; 530 nm emission
[7] = biological target: Bile acid receptor (Homo sapiens) (UniProt Q96RI1); assay: qHTS assay for small molecule antagonists of farnesoid X receptor signaling (AID 588526); settings: HEK293T FXR-UAS-bla, beta-lactamase ratio, antagonist mode; series mostly up to 76.7 µM; note: % is set by controls: 0 for no effect and ±100 for the full control effect
Summary of the method: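 Antagonist mode: titrated compounds tested against chenodeoxycholic acid stimulation (normalized to 50 uM CDCA and DMSO) in GeneBLAzer HEK293T cells for 16 h. Beta-lactamase read by CCF4 fluorescence; IC50 from Hill fits.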

[8] = biological target: Vitamin D3 receptor (Homo sapiens) (UniProt P11473); assay: qHTS assay for small molecule agonists of vitamin D receptor signaling (AID 588543); settings: HEK293T VDR-UAS-bla, beta-lactamase ratio, 16 h; series mostly up to 76.8 µM;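 note: 0% = DMSO basal and 100% = reference agonist control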
Summary of the method: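 VDR-UAS-bla HEK293T cells, 2000/well, 2% charcoal-stripped FBS; compound titration 16 h at 37 C; CCF4 beta-lactamase ratio read. Normalized to 50 nM 1-alpha,25-dihydroxyvitamin D3 (100%) and DMSO; Hill fit gives EC50, efficacy.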

[9] = biological target: Glucocorticoid receptor (Homo sapiens) (UniProt P04150); assay: qHTS assay for small molecule antagonists of glucocorticoid receptor signaling (AID 588533; active = well fitted inhibition curve with a large enough effect in the signal ratio, with a control signal flat, not every such curve was filed as active; the % refers to the signal ratio; note: % is set by controls: 0 for no effect and ±100 for the full control effect); settings: HeLa MMTV-bla, GRE beta-lactamase ratio, antagonist mode, 18 h; series mostly up to 76.8 µM
Summary of the method: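 Antagonist-mode qHTS: compound titrations added to GRE-bla HeLa cells, then dexamethasone 2 nM final; 18 h, 37 C. CCF4 FRET fluorescence normalized to dexamethasone and DMSO; IC50 from Hill fit.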

[10] = biological target: Androgen receptor (Homo sapiens) (UniProt P10275); assay: qHTS assay for small molecule antagonists of androgen receptor signaling (AID 588516; active = well fitted curve in the direction sought with a large enough effect in the signal ratio, with a control signal flat, not every such curve was filed as active; the % refers to the signal ratio; note: % is set by controls: 0 for no effect and ±100 for the full control effect); settings: AR-UAS-bla HEK293, beta-lactamase ratio, antagonist mode, 16 h; series mostly up to 76.8 µM
Summary of the method: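 AR-UAS-bla GripTite HEK 293 cells (2000/well) treated with compound titrations plus 10 nM R1881 for 16 h at 37C. Beta-lactamase read by CCF4 FRET (460/530 nm); IC50 from Hill fits, normalized to R1881 and DMSO control wells.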

Androgen receptor (Homo sapiens), sequence (P10275 whole entry, looked up): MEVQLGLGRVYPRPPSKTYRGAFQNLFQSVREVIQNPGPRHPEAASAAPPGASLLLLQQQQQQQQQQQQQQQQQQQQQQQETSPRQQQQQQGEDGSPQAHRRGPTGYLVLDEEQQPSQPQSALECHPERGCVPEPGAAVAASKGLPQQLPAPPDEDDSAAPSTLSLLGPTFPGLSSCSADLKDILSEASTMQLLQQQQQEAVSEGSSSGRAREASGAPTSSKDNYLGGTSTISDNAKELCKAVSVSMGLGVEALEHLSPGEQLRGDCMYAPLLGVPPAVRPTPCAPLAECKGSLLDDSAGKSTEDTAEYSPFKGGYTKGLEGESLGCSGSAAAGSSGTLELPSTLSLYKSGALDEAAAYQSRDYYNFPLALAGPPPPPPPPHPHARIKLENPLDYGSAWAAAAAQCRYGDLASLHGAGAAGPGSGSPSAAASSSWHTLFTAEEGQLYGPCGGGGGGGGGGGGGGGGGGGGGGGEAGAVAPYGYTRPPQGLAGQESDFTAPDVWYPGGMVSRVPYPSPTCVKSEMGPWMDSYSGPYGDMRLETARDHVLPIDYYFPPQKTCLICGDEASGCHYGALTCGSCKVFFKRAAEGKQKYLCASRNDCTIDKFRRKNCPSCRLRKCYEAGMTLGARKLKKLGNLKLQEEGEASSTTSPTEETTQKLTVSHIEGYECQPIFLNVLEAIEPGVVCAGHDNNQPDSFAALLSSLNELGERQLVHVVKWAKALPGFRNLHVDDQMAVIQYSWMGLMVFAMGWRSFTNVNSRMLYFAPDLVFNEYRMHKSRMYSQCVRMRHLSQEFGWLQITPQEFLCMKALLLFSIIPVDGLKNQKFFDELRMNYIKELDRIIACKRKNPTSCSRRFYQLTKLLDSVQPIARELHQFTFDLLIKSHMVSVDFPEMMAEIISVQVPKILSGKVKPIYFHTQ
Peroxisome proliferator-activated receptor gamma (Homo sapiens), sequence (P37231 whole entry, looked up): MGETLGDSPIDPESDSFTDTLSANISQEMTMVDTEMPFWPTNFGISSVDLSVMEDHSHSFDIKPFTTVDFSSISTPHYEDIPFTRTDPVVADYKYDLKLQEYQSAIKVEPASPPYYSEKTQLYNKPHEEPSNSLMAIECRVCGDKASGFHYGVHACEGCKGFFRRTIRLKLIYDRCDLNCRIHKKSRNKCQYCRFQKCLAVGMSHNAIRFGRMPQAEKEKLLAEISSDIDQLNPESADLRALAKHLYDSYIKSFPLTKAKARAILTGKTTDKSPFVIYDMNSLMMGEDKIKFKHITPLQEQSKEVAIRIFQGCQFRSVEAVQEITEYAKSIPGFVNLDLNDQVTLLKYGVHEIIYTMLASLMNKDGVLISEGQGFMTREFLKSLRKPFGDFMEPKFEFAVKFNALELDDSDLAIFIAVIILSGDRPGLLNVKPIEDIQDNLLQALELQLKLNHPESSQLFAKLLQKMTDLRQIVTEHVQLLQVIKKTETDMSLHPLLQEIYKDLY
Glucocorticoid receptor (Homo sapiens), sequence (P04150 whole entry, looked up): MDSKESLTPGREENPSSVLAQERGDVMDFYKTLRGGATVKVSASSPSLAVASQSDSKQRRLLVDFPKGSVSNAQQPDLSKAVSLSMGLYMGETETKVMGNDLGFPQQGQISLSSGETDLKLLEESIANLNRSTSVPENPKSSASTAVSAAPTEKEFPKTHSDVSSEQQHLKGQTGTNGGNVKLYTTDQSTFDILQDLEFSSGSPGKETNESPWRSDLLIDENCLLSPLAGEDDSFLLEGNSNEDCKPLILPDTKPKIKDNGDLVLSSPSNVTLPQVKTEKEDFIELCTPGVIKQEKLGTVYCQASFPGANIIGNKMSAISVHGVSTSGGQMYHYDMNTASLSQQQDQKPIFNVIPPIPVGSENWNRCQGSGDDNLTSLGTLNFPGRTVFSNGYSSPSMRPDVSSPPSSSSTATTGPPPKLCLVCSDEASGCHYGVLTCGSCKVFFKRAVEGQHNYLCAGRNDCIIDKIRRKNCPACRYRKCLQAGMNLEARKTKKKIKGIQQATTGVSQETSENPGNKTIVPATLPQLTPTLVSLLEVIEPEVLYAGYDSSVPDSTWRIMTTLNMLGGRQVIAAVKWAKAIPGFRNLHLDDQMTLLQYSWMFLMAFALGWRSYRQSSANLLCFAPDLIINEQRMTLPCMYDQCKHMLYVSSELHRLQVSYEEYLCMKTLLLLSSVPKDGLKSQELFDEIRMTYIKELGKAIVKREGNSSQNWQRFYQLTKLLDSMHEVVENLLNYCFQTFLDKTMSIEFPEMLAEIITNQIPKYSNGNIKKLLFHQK
Bile acid receptor (Homo sapiens), sequence (Q96RI1 whole entry, looked up): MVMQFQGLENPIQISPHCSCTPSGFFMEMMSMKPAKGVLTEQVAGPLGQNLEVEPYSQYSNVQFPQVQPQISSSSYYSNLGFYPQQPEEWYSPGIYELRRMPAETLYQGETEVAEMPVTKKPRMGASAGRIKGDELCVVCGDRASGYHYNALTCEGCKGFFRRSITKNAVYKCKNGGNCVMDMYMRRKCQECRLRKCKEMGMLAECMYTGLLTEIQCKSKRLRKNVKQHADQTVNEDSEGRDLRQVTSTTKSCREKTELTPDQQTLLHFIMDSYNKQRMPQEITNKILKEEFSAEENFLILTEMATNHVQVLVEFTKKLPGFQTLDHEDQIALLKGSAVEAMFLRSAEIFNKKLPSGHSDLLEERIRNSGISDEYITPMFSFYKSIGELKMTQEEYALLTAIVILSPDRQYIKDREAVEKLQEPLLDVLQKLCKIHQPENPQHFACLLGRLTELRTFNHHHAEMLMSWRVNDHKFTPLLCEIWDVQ
Vitamin D3 receptor (Homo sapiens), sequence (P11473 whole entry, looked up): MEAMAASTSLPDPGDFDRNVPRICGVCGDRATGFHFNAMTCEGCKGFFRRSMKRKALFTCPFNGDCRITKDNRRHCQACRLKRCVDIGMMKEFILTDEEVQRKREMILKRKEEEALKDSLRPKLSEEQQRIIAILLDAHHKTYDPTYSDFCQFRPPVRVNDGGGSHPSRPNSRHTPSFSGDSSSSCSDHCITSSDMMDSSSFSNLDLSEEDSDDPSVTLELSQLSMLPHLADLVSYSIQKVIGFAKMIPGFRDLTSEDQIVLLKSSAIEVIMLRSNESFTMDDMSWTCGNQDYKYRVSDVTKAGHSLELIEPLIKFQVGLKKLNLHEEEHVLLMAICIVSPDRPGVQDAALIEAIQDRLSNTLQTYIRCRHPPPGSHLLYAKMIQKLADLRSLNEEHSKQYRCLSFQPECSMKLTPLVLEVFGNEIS

Row | Structure (SMILES) | max response [1] | outcome [2] | activation [3] | outcome [4] | outcome [5] | max response [6] | outcome [7] | outcome [8] | outcome [9] | outcome [10]
1 | O=C1NS(=O)(=O)c2ccccc21 | 2.93% | inactive |  |  |  |  |  |  |  | 
2 | Cc1cccc(Nc2cc(Cl)nc(SCC(=O)O)n2)c1C |  | inactive | -9.26% (inactive) | inactive | inactive | -6% |  |  |  | 
3 | CN(C)CCCN1c2ccccc2Sc2ccc(Cl)cc21 | -54.6% | inactive | 7.77% (inactive) |  | inactive | -6.01% | inactive | inactive |  | 
4 | Oc1cccc(O)c1 | 15.8% | inactive | 1.81% (inactive) | inactive | inactive | -9.49% |  | inactive | inactive | 
5 | [Cl][In]([Cl])[Cl] | 29.3% |  |  |  | inactive | -5.94% |  | inactive |  | 
6 | O=S(=O)(O)NC1CCCCC1 |  |  |  | inactive | inactive |  |  | inactive |  | 
7 | CC1(C)[C@@H]2CC[C@@]1(C)C(=O)C2 | 5.89% |  | 6.36% (inactive) |  | inactive | -8.55% |  | inactive | inactive | 
8 | CC(O)CN(CCN(CC(C)O)CC(C)O)CC(C)O (configuration not stated) | 30% | inactive | -7.72% (inactive) | inactive | inactive |  | inactive | inactive | inactive | 
9 | O=C1O[C@H]([C@@H](O)CO)C(O)=C1O | -14.8% | inactive | 1.61% (inactive) and 16.4% (inactive) | inactive |  | -15.9% and -7.94% |  |  | inactive | 
10 | CCCCCCCCCCCCOS(=O)(=O)O |  | inactive |  | inactive | inactive | -1.31% [middle of 4 runs] |  | inactive | inactive | 
11 | Cc1c(O)cccc1C(=O)N[C@@H](CSc1ccccc1)[C@H](O)CN1C[C@H]2CCCC[C@H]2C[C@H]1C(=O)NC(C)(C)C |  |  |  |  |  |  |  | inactive |  | 
12 | CCOC(=O)c1ccc(O)cc1 | -12.7% |  |  |  |  | 3.41% | inactive | inactive | inactive | 
13 | CN(C)CCC=C1c2ccccc2CCc2ccccc21 | 10% |  |  |  | inactive | 20% |  | inactive |  | 
14 | CC(CN1c2ccccc2Sc2ccccc21)N(C)C (configuration not stated) |  |  |  |  |  | 10.3% |  |  |  | 
15 | CC(O)COc1ccccc1 (configuration not stated) | 6.24% | inactive | -13.7% (inactive) | inactive | inactive | -14.5% | inactive | inactive | inactive | inactive
16 | O=C1c2c(O)cccc2Cc2cccc(O)c21 | -22% | inactive | -1.63% (inactive) |  |  | -24.2% | inactive |  | inactive | 
17 | CNC(=O)Oc1ccc2c(c1)[C@]1(C)CCN(C)[C@@H]1N2C |  | inactive | -3.85% (inactive) | inactive | inactive | -13.6% | inactive | inactive | inactive | 
18 | CC1=C(/C=C/C(C)=C/C=C/C(C)=C/C(=O)O)C(C)(C)CCC1 | 53.7% and 67% |  | 3.3% (inactive) and -6.04% (inactive) | inactive | inactive |  |  | inactive | inactive | 

Row | Structure (SMILES) | max response [1] | outcome [2] | activation [3] | outcome [4] | outcome [5] | max response [6] | outcome [7] | outcome [8] | outcome [9] | outcome [10]
19 | CCCc1c(OCCCCc2nn[nH]n2)ccc(C(C)=O)c1O |  |  | -8.74% (inactive) |  |  |  | inactive |  | inactive | 
20 | COc1ccccc1O | -6.63% and -4.79% | inactive | 0.59% (inactive) and 4.92% (inactive) and -0.396% (inactive) | inactive | inactive | -7.45% and -9.73% and 7.42% | inactive | inactive | inactive | 
21 | C[C@]12CC[C@@H]3c4ccc(O)cc4CC[C@H]3[C@@H]1CCC2=O |  |  |  |  |  | 5.7% | inactive |  |  | 
22 | NC(=O)N/N=C/c1ccc([N+](=O)[O-])o1 | 4.74% | inactive | -5.85% (inactive) and -2.6% (inactive) |  | inactive |  |  | inactive | inactive | 
23 | COc1ccc(Cl)cc1C(=O)NCCc1ccc(S(=O)(=O)NC(=O)NC2CCCCC2)cc1 |  | inactive |  |  |  |  | inactive |  |  | 
24 | NC(=O)c1ncn([C@@H]2O[C@H](CO)[C@@H](O)[C@H]2O)n1 |  |  | 1.78% (inactive) |  | inactive | 18.3% |  | inactive | inactive | 
25 | CC12CCC(CC1)C(C)(C)O2 | -10.6% | inactive | -0.499% (inactive) | inactive | inactive | -11.5% | inactive | inactive | inactive | 
26 | Cc1cc(CC(=O)O)n(C)c1C(=O)c1ccc(Cl)cc1 |  |  | -2.23% (inactive) |  | inactive |  | inactive | inactive | inactive | 
27 | Nc1ccc(S(=O)(=O)Nc2nccs2)cc1 |  | inactive | -6.26% (inactive) |  | inactive | 11.3% |  | inactive | inactive | 
28 | Cc1cc2nc3c(=O)[nH]c(=O)nc-3n(C[C@H](O)[C@H](O)[C@H](O)CO)c2cc1C |  |  | -14% (inactive) |  |  |  |  |  |  | 
29 | CN(C)CCOC(C)(c1ccccc1)c1ccccn1 (configuration not stated) | -48.6% | inactive |  | inactive | inactive | 19.3% | inactive | inactive |  | 
30 | NCCNCCNCCNCCN |  |  | -3.86% (inactive) and -5.35% (inactive) | inactive | inactive | -10.7% and -8.96% |  | inactive | inactive | inactive
31 | CCCCOC(=O)c1ccc(O)cc1 | -14.2% |  | -4.25% (inactive) and 1.71% (inactive) |  | inactive | 0.828% and -8.13% | inactive | inactive | inactive | 
32 | NCCNCCNCCN | 26% |  | 21.8% (inactive) |  | inactive | 1.23% | inactive | inactive | inactive | 
33 | COC(=O)C1=C(C)NC(C)=C(C(=O)OC)C1c1ccccc1[N+](=O)[O-] |  |  | -7.74% (inactive) |  |  |  |  | inactive |  | 
34 | CCCCC(CC)COC(=O)c1ccccc1O (configuration not stated) | -34.6% | inactive | -10.3% (inactive) | inactive | inactive | -12.2% |  | inactive | inactive | 
35 | C[C@]12C[C@H](O)[C@H]3[C@@H](CCC4=CC(=O)CC[C@@]43C)[C@@H]1CC[C@@H]2C(=O)CO | 57.2% | inactive |  | inactive |  | 2.39% and 24.9% | inactive |  |  | 
